# The panel holds about 79,000 compounds, 15% with a hit somewhere; the sample as a whole holds those more often. Values without a mark were called inactive. Activity calls are given as the source filed them. No stated cut-off is given here; in the data, active means growth inhibition above about 70%; inactive means the rest.
# How the values were obtained:
# [1] = NCI Yeast Anticancer Drug Screen. Data for the rad50 strain (AID 155);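 further: 0% = growth of vehicle-only cultures of the same strain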; details: S. cerevisiae rad50 strain growth inhibition, active compounds read high
# How it was run: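 Readout: growth inhibition relative to vehicle-treated cultures. Compound exposure was carried out in a genetically defined yeast strain deficient in DNA damage repair.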
# [2] = NCI Yeast Anticancer Drug Screen. Data for the mec2-1 strain (AID 157); details: S. cerevisiae mec2-1 strain, active compounds read high
# How it was run: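 Each compound was tested on mec2-1 yeast, a strain altered in DNA damage repair or cell cycle control. Growth inhibition is reported relative to vehicle.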
# [3] = NCI Yeast Anticancer Drug Screen. Data for the sgs1 mgt1 strain (AID 161);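 further: 0% = growth of cultures given vehicle only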; details: S. cerevisiae sgs1 mgt1 strain, active compounds read high
# How it was run: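 Genetically altered yeast, compound exposure, growth inhibition relative to vehicle.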
# [4] = NCI Yeast Anticancer Drug Screen. Data for the cln2 rad14 strain (AID 165);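 further: 0% = growth equal to vehicle treated cultures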; details: S. cerevisiae cln2 rad14 strain, active compounds read high
# How it was run: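 Test compounds were added to cln2 rad14 yeast cultures; inhibition of growth was then determined by comparison with vehicle treatment.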
# [5] = NCI Yeast Anticancer Drug Screen. Data for the bub3 strain (AID 167); details: S. cerevisiae bub3 mutant strain, active compounds read high
# How it was run: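 Readout: yeast growth inhibition, expressed relative to vehicle-only wells. The test organism is a mutant strain from a panel with lesions in DNA repair or checkpoint genes.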
# [6] = NCI Yeast Anticancer Drug Screen. Data for the mlh1 rad18 strain (AID 175); details: S. cerevisiae mlh1 rad18 strain growth inhibition, active compounds read high
# How it was run: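 Inhibition values reflect reduced growth of mutant yeast versus vehicle-treated controls following compound exposure; the mutations affect DNA damage repair.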
# [7] = at 5.0 µM (retest, dose inferred, filed as 0.5)
# [8] = at 50.0 µM (retest, dose inferred, filed as 5.0)
Compound,"growth inhibition [1, 7]","growth inhibition [1, 8]",growth inhibition ([1]; at 50.0 µM),"growth inhibition [2, 7]","growth inhibition [2, 8]",growth inhibition ([2]; at 50.0 µM),"growth inhibition [3, 7]","growth inhibition [3, 8]",growth inhibition ([3]; at 50.0 µM),"growth inhibition [4, 7]","growth inhibition [4, 8]",growth inhibition ([4]; at 50.0 µM),"growth inhibition [5, 7]","growth inhibition [5, 8]",growth inhibition ([5]; at 50.0 µM),"growth inhibition [6, 7]","growth inhibition [6, 8]",growth inhibition ([6]; at 50.0 µM)
COc1ccc(C2c3cc4c(cc3OC(NCCO)C2C)OCO4)cc1 (centres undefined),-3%,88% (active),89% (active),-43%,86% (active),92.5% (active),-50%,82% (active),90.3% (active),5%,78% (active),92% (active),-24%,95% (active),91.2% (active),-18%,91% (active),88.2% (active)
CS(=O)c1cc(=O)c2ccccc2s1 (centres undefined),6%,85% (active),98.2% (active),-4%,73% (active),98.9% (active),19%,67%,99.3% (active),10%,60%,84.4% (active),0%,95% (active),96.2% (active),14%,88% (active),99% (active)
O=C(O)c1cccc(S(=O)(=O)NN2C(=O)CSC2c2c(O)ccc3ccccc23)c1 (centres undefined),-11%,50%,61.9%,0%,50%,61%,2%,80% (active),91.7% (active),-4%,57%,36.9%,6%,86% (active),83.5% (active),-15%,82% (active),95.2% (active)
CCCCCCCCCCCCCCNCCN,23%,29%,88.1% (active),46%,33%,91% (active),53%,97% (active),92.5% (active),27%,97% (active),88.7% (active),84% (active),96% (active),89.5% (active),25%,29%,88.5% (active)
CC(C)NCCCNc1nc(NCCCNC(C)C)c2nc(-c3ccccc3)c(-c3ccccc3)nc2n1,4%,82% (active),52%,1%,88% (active),58.7%,-2%,86% (active),53.4%,-3%,56%,55.8%,0%,35%,50.1%,2%,90% (active),57.2%
COC(=O)c1c[nH]c2ccc(Br)cc12,-3%,23%,30.9%,8%,43%,28.8%,-1%,19%,31.8%,-9%,-20%,44%,7%,22%,68.5%,23%,40%,40.5%
Cc1cc(O)c(C)c(C)c1N=Nc1ccccc1,-157%,-58%,56.4%,-52%,-51%,6.3%,-68%,-38%,58.5%,-63%,-81%,16.8%,-70%,-47%,63.8%,-124%,-119%,87.5% (active)
O=C(O)c1ccc([N+](=O)[O-])cc1.[Ag],99% (active),99% (active),98.8% (active),100% (active),99% (active),99.3% (active),99% (active),99% (active),99.5% (active),99% (active),99% (active),98.9% (active),99% (active),99% (active),99.2% (active),–,–,–
CCCCCCCCCCCCNC(=O)c1cc[n+](Cc2ccc(Cl)c(Cl)c2)cc1,99% (active),98% (active),99.3% (active),100% (active),97% (active),99.2% (active),100% (active),98% (active),99.1% (active),88% (active),98% (active),97.8% (active),98% (active),98% (active),98.8% (active),99% (active),99% (active),99% (active)
O=C(N/C(=C\c1cc(Cl)ccc1Cl)c1nc2ccc(Cl)cc2[nH]1)c1ccccc1,29%,87% (active),93.2% (active),17%,82% (active),96.5% (active),28%,81% (active),93.8% (active),39%,84% (active),91.9% (active),31%,87% (active),94.7% (active),–,–,–

# Reference: PubChem BioAssay (NCI)
